Where “and” joins values, the source holds several entries; their conditions need not be identical. Equal entries are not always repeated. Inconclusive results are not listed. A structure can be active in one record and inactive in another. Calls of active or inactive are those of the source. Calls come from the whole dose curve; as a rule, active = well fitted activation curve with a large enough effect in the repeat runs; inconclusive = weak or mixed curves; inactive = flat fitted curve, though single readings scatter.
Assay: A CellTox Green Cytotoxicity Assay to monitor cytotoxicity in HepG2 cells - 8 hour (AID 1224890); note: nearly all actives have a fitted effect of over 45% in size
Details: CellTox Green fluorescence; series mostly up to 76.8 µM; cytotoxicity increase: at the top concentration
Summary of the method: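 HepG2, 600 cells/well premixed w/ CellTox Green; 5 h settle, 37 C/5% CO2; pintool cpd add (DMSO); 37 C, 40 h; fluorescence read at 0, 8, 16, 24, 32, 40 h.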
% is set by controls: 0 for no effect and ±100 for the full control effect; potency is the fitted concentration of half-maximal effect.

Compound | Potency | cytotoxicity increase
CCN(CC)c1ccc2c(C)cc(=O)oc2c1 | inactive | –
CCCN[C@H]1CCc2nc(N)sc2C1 | inactive | –
CC(C)(C)c1ccccc1 | – | -2.75% (inactive)
NC12CC3CC(CC(C3)C1)C2 | – | -4.06% [at 35.3 µM] (inactive)
NC(N)=NC(=O)Cc1c(Cl)cccc1Cl | – | 0.0044% [at 35.3 µM] (inactive)
CC(C)(C)NC(=O)[C@@H]1CN(Cc2cccnc2)CCN1C[C@@H](O)C[C@@H](Cc1ccccc1)C(=O)N[C@H]1c2ccccc2C[C@H]1O | inactive | –
CCCCCCCCCCCCCC[P+](CCCC)(CCCC)CCCC | 24.4 µM (active) and 19.5 µM (active) | –
CCCNC(C)C(=O)Nc1ccccc1C (stereo not drawn) | – | 0.0894% [at 35.3 µM] (inactive)
CCOc1ccccc1C(N)=O | inactive | –
CC(=O)CC(C)=O | – | -6.55% (inactive)
O=c1n(CC2CO2)c(=O)n(CC2CO2)c(=O)n1CC1CO1 (stereo not drawn) | inactive | –
NNCCc1ccccc1 | inactive | –
CC1COC(=O)O1 (stereo not drawn) | inactive and 43.6 µM (active) | –
CC1=CC(=O)c2ccccc2C1=O | 54.9 µM (active) and 23.9 µM (active) | –
O=Nc1ccc(Nc2ccccc2)cc1 | inactive | –
Oc1ccc(Cl)cc1Cc1cc(Cl)ccc1O | inactive | –
CCCCOCCOC(=O)c1ccccc1C(=O)OCCOCCCC | inactive | –
CCn1cc(C(=O)O)c(=O)c2cc(F)c(N3CCNC(C)C3)c(F)c21 (stereo not drawn) | – | 2.49% [at 35.3 µM] (inactive)
O=C(O)CP(=O)(O)O | – | 0.245% [at 35.3 µM] (inactive)
CCN(CC)C(=O)Nc1ccc(OCC(O)CNC(C)(C)C)c(C(C)=O)c1 (stereo not drawn) | – | -12.9% [at 35.3 µM] (inactive)
CCOc1ccc2c(c1)C(C)=CC(C)(C)N2 | inactive | –
COc1ccc(Cc2cnc(N)nc2N)cc1OC | – | -17.3% [at 35.3 µM] (inactive)
Cc1occc(=O)c1OC(=O)C(C)C | – | 6.27% (inactive)
